# Assay results from PubChem BioAssay (NCI).
# Compounds without any hit were thinned out: in the full panel of roughly 83,000, 20% have a hit.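 How to read the values: 0–100, growth inhibition (40 = 60% inhibited); 0, no net growth; -100 to 0, cell death (-40 = 40% of starting cells died; -100 = all dead).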 A number with no mark means an inactive call. Activity calls are given as the source filed them. The calls were made as follows: active = growth percent below 10; inactive = the rest.
# Columns and labels:
# Experiment in all cases: NCI-60 one-dose screen, 48 h (100 = growth as untreated, 0 = no growth, -100 = all killed)
# Conditions in all cases: 10 µM unless noted
# [1] = system: SK-MEL-2 melanoma
# [2] = system: EKVX NSCLC
# [3] = system: SN12C renal
# [4] = system: TK-10 renal
# [5] = system: ACHN renal
# [6] = system: CAKI-1 renal
# [7] = system: A498 renal
# [8] = system: CCRF-CEM leukemia
# [9] = system: MOLT-4 leukemia
# [10] = system: UO-31 renal
SMILES,growth [1],growth [2],growth [3],growth [4],growth [5],growth [6],growth [7],growth [8],growth [9],growth [10]
Cn1ccnc1C(=O)/C=C/c1ccc(C(=O)Nc2ccc(F)cc2)cc1,74.6%,26.6%,14.3%,13.1%,-49.9% (active),28.9%,-9.36% (active),2.27% (active),7.92% (active),–
CCCCCCOC(=O)CC1=C(C)/C(=C/c2[nH]c(-c3ccc[nH]3)cc2OC)N=C1C,-49.5% (active),-35% (active),–,-24.9% (active),-19.5% (active),0.637% (active),-49.4% (active),-22.5% (active),-30.3% (active),-86.9% (active)
N#Cc1nc2c(S(=O)(=O)c3ccccc3)c(N)n(Cc3cccnc3)c2nc1C#N,111%,76.7%,–,99.2%,96.2%,96.3%,104%,35.3%,50%,58.4%
CCCn1c(=S)sc2c1nc(C)n1c(Nc3ccccc3)nnc21,-0.18% (active),36.6%,–,86.7%,82.8%,93.9%,57.2%,66.3%,31.1%,71.6%
C=CCN=C(N)SCCCCCCSC(N)=NCC=C,80.5%,98.4%,–,79.6%,106%,97.7%,79.3%,106%,81.8%,80.6%
COc1ccc(C2=Nc3c(N)ncnc3NC(c3cccc(Nc4ccnc5cc(C(F)(F)F)ccc45)c3)C2)cc1 (stereo not given),73.7%,54%,–,95.6%,78.8%,61.5%,65.2%,42.4%,19.7%,45.2%
O=C1/C(=C/c2ccc(C(F)(F)F)cc2)COc2ccc(O)cc21,99.7%,96.3%,–,99.2%,91.3%,71.9%,109%,3.29% (active),4.15% (active),44.8%
Cc1ccc(N=Nc2c(N)nn(-c3ccccc3)c2N)cc1,41.2%,29.9%,–,43.6%,47.6%,-2.05% (active),49.9%,8.89% (active),23.5%,45.1%
CCN1C(=O)N(CC)C2C1NN=c1s/c(=C\c3ccccc3Br)c(=O)n12 (stereo not given),51.1%,47.7%,–,70.9%,26.1%,24.7%,-1.67% (active),14.5%,15.2%,36.2%
O=C1/C(=C/c2ccccc2[N+](=O)[O-])COc2ccc(O)cc21,57.1%,54.7%,–,27.4%,-13.5% (active),-15.3% (active),85.8%,0.864% (active),4.74% (active),-68.7% (active)
N#CCC1=NC(c2cccs2)=Nc2ccccc2S1,96.9%,105%,86.6%,117%,98.2%,–,90.9%,90.8%,92.5%,–
Clc1nccc2c(-c3csc(-c4c[nH]c5ccccc45)n3)c[nH]c12,79.5%,63.2%,–,55.8%,24.4%,52.3%,32.7%,31.1%,40.5%,25.9%
CCOC(=O)c1c2c(n3c1NCC3)-c1ccccc1C2=O,79.3%,95.8%,–,96.4%,97.3%,89.9%,100%,85%,87.8%,39.8%
COc1cc(C(=O)/C=C/c2ccc(N3CCN(C)CC3)cc2)cc(OC)c1OC,107%,88.6%,–,110%,97.6%,90.9%,108%,105%,98%,73.2%
C/C(=N\O)C(=O)NCCCCCC(=O)Nc1ccccc1,110%,98.2%,–,89.6%,109%,91.9%,90.2%,101%,101%,–
COc1ccc(Cl)cc1Nc1nc(C(F)(F)F)ccc1C(=O)N/N=C/c1ccccc1Cl,-7.25% (active),-0.149% (active),–,15.6%,3.39% (active),11.5%,28.1%,7.11% (active),3.07% (active),2.9% (active)
COc1cccc(NC(=O)c2cccc(C3CCc4c(cc(OC)c(OC)c4OC)O3)c2)c1 (stereo not given),65.5%,69.1%,–,74.5%,66.8%,80.3%,30.2%,22.1%,7.7% (active),–
CCOC(=O)c1c(-c2ccccc2)n2c(=O)cc(C)c3c(O)c(O)cc1c32,83.8%,86.6%,–,89.2%,47%,52%,88.6%,17.1%,36.1%,51.1%
Cn1c(=O)c2c(nc(NC3=NS(=O)(=O)c4ccccc43)n2Cc2ccccc2)n(C)c1=O,99.7%,91.5%,–,143%,97.5%,83.7%,60.4%,104%,106%,81.2%
CC[C@H](Nc1nc(N)nc(C)c1C#N)c1nc2cccc(NCCCCCC(=O)NO)c2c(=O)n1-c1ccccc1,76.1%,75%,–,33.2%,51.9%,35.9%,-29.5% (active),43.3%,30.7%,30.1%
Cc1cccc(-n2c(C)nc3ccc(N4CCCNC4=O)cc3c2=O)c1,106%,99.5%,–,104%,111%,99.8%,90.1%,106%,110%,88.7%
CC(=O)N/C(=C1/OC(C(O)C(O)C(O)CO)CN1C)[P+](c1ccccc1)(c1ccccc1)c1ccccc1 (stereo not given),99.5%,–,96.2%,104%,100%,90.6%,120%,97.1%,102%,79.4%
CCCCCCCCNc1cc2c3c(c1)CCCN3CCC2,-46.6% (active),–,9.8% (active),41.7%,30.9%,38.6%,80.2%,42.8%,27.5%,61%
COc1ccc(/C=C/C(=O)c2cc3c(N)c(C(=O)Nc4ccccc4C)sc3nc2C)cc1,14.5%,–,26.4%,32%,38.7%,23.3%,16.7%,16.4%,27.6%,40.4%
C=C1C(=O)O[C@H]2[C@H]1CC/C(CNC(=O)c1cc3ccccc3[nH]1)=C\CC[C@@]1(C)O[C@@H]21,-60.8% (active),–,-43.3% (active),-89.9% (active),-77.6% (active),-60.4% (active),-63.4% (active),-35.7% (active),-35.5% (active),-73.5% (active)
COc1cc2c(c(OC)c1OC)C(=O)N[C@@H]1[C@@H](O)[C@@H](O)[C@H](O)C[C@@H]21,117%,–,–,98.5%,99.7%,94.1%,112%,104%,104%,87.1%
CCCCSCC(=O)c1ccccc1,85.2%,–,103%,86.1%,101%,–,106%,91.9%,92.9%,85%
CCOC(=O)c1c(C)nc2c(c1N)CC(=O)N2Cc1cc(OC)c(OC)c(OC)c1,27%,–,74%,54.8%,64.9%,50.6%,35.8%,78.2%,52.1%,62.2%
Cc1cscc(C)c1=S,11.9%,–,87.5%,92.4%,-5.99% (active),51.2%,128%,91.1%,81.2%,70.5%
O=C(CN1C(=O)/C(=C/c2ccco2)SC1=S)NCCc1c[nH]c2ccc(F)cc12,119%,–,97.6%,105%,101%,81.8%,94.5%,97.1%,97.7%,70.8%
